The list is not random: actives were taken first. Their share in the collection is about 6.9%.
ASM inhibitor = Inhibitors of Secretory Acid Sphingomyelinase (S-ASM): qHTS. Potency, µM (series often up to 57.5 µM), without a hit: top-dose activity change, negative = inhibition, most hits filed as inhibitors. placental ASM, HMU-PC fluorogenic substrate, 60 min. 340,000 tested, 0.006% active. AID 504937, 2011. Sphingomyelin phosphodiesterase (Homo sapiens), P17405; further: potency means the concentration at half of the fitted maximal effect
Target sequence (P17405 47-631 limits assumed): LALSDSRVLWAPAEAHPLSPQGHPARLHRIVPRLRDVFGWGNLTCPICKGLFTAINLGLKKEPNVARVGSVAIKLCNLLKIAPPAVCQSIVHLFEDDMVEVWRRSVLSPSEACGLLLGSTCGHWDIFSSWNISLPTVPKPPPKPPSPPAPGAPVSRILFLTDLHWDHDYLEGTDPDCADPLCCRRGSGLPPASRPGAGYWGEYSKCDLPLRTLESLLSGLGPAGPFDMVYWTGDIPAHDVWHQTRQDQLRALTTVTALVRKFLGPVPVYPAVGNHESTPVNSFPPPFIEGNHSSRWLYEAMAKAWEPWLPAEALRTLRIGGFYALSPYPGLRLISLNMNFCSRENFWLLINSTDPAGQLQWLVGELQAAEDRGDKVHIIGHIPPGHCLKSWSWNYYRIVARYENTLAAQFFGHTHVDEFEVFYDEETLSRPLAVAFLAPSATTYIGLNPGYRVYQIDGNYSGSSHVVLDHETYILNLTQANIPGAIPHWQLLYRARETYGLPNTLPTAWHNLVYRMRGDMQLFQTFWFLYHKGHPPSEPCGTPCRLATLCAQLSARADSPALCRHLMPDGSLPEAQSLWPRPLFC
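HMU-PC0 cleavage (9 uM final) by human placental ASM, 60 min at 37 °C following 10 min compound exposure at RT; stopped at pH 10, fluorescence Ex 386/Em 447 nm.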
MCF10A rereplic = A quantitative high throughput screen for small molecules that induce DNA re-replication in MCF 10a normal breast cells | AID 624296, 2012 | MCF 10A DNA re-replication, Hoechst nuclear intensity, 48 h | 350,000 tested, 2.9% active | Potency, µM (series often up to 46.1 µM), inactives show top-dose activity, positive = re-replication, hits mostly activators; further: potency means the concentration at half of the fitted maximal effect; % of control where 0% means no effect; nearly all actives have a fitted effect of over 50% in size
KB-V1 MDR tox = qHTS assay for MDR1-selective chemotherapeutics: Primary screen using the drug-selected MDR subline cells KB-V1; KB-V1 MDR cells viability, CellTiter-Glo, 72 h; Potency, µM (series often up to 46.1 µM), hits mostly cytotoxic; 400,000 tested, 3.4% active; further: potency means the concentration at half of the fitted maximal effect; on the % scale 0 is the no-effect control and ±100 the full control effect; nearly all actives have a fitted effect of over 60% in size
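qHTS viability screen in drug-selected KB-V1 MDR cells: 72 h compound treatment at 37 degrees C, ATP luminescence end point.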
SW480 rereplic = A quantitative high throughput screen for small molecules that induce DNA re-replication in SW480 colon adenocarcinoma cells; 340,000 tested, 1.8% active; SW480 DNA re-replication, Hoechst DNA content imaging, 48 h; Potency, µM (doses to about 46.1 µM), inactives show at the top dose re-replication activation, actives largely listed as activators; AID 624297, 2012; further: potency means the concentration at half of the fitted maximal effect; % of control where 0% means no effect; nearly all actives have a fitted effect of over 55% in size
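Quantitative HTS format with DMSO vehicle controls; 48 hr drug incubation at 37 C, then 40 min Hoechst staining and scanning imager measurement at 405 nm excitation.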
Giardia kill = Small Molecules that selectively kill Giardia lamblia: qHTS. Giardia lamblia trophozoite viability. activity change, % at 7.66 µM, hits read low. 340,000 tested, 0.15% active. AID 540267, 2011; in the data active means activity change below about -80%; inconclusive means between about -30% and that limit;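 further: parasites exposed to compound for two days anaerobically before the ATP read; on the % scale 0 is the no-effect control and ±100 the full control effect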
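Compounds were tested on trophozoites seeded at 100 cells/well and held 48 hrs at 37 deg C anaerobically. An ATP-based luminescent kit measured the remaining live cells.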
KB-3-1 cytotox = qHTS assay for MDR1-selective chemotherapeutics: Primary screen using the parental adenocarcinoma cell KB-3-1; KB-3-1 viability, CellTiter-Glo ATP luminescence, 72 h; Potency, µM (doses to about 46.1 µM), most hits filed as cytotoxic; 400,000 tested, 1.4% active; AID 1347075, 2019; further: potency means the concentration at half of the fitted maximal effect; on the % scale 0 is the no-effect control and ±100 the full control effect; nearly all actives have a fitted effect of over 60% in size
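Parental KB-3-1 adenocarcinoma cells in phenol-red-free DMEM with 10% FBS were pin-treated with compounds at several concentrations, incubated 72 h at 37 °C, and viability read by CellTiter-Glo luminescence; concentration-effect curves were fitted after normalization.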
The depositor's hits bear a star; i = inactive; ? = inconclusive; . = no result shown; ! = not confirmed by another sample; [ ] = remark or other dose. Unless noted, the call rests on the fitted dose curve; in most records, active means well fitted curve in the direction sought with a large enough effect; inconclusive means small, poorly fitted or top-dose-only effect, or another doubt; inactive means no such curve, though single readings can be large; an effect the other way counts as inactive or inconclusive.

SMILES	ASM inhibitor	MCF10A rereplic	KB-V1 MDR tox	SW480 rereplic	Giardia kill	KB-3-1 cytotox
COc1ccccc1NC(=O)C1=C(C)Nc2nc(SCc3ccccc3C)nn2C1CC(C)C (configuration not stated)	.	.	i	.	.	i
Cc1ccc(S(=O)(=O)NCCC(=O)NC2CCCCCC2)cc1C	1.8%	-0.2%	18.4µM*	-2.1%	3.6	i
Cn1c(=O)c2c(-c3ccccc3)n(C3CCCCC3)cc2n(C)c1=O	?	-0.9%	20.6µM*	-5.4%	-9.1	i
COc1ccc(OC)c(NC(=O)c2cc3cccc(OC)c3oc2=O)c1	.	.	i	.	.	i
COC(=O)c1sc2ccccc2c1NC(=O)c1ccc(S(=O)(=O)N2CCCCC2C)cc1 (configuration not stated)	-5.3%	17.3%	16.4µM*	2.7%	-14.8	i
CCCCCCCn1c2c(c(=N)c3c1CCC3)CCCC2	-4.0%	?	?	-0.1%	-1.9	0.581µM*
COc1ccc(Cl)cc1NC(=O)NC(C)c1ccncc1 (configuration not stated)	2.4%	?	18.4µM*	0.4%	10.9	i
O=C(CNC(=O)c1ccccc1)OCC(=O)c1ccccc1	.	.	i	.	-7.9	i
COC(=O)C(C)Sc1nnc2cc(C)c3cc(C)cc(C)c3n12 (configuration not stated)	.	.	i	.	.	i
COc1ccc(-n2c(=O)c3c4c(sc3n(CC(=O)NC3CCCC3)c2=O)CCCC4)c(OC)c1	-2.4%	-1.2%	i	-14.8%	-2.4	i
COc1ccc(OCc2cc(C(=O)N3CCOCC3)no2)c(Cl)c1	0.0%	-2.4%	i	-6.8%	-8.0	i
C/C(=N\NC(=O)c1ccccc1NC(=O)c1ccc(Cl)cc1)c1ccncc1	-2.4%	1.5%	1.3µM*	3.8%	-96.4*	1.46µM*
COc1ccc2sc(-c3ccc(N(C)C)cc3)c(C#CCCO)c2c1	i	?	?	4.11µM*	12.3	?
COc1cccc(CN(C)C(=O)c2cc(S(=O)(=O)NCc3ccccc3)ccc2C)c1OC	-2.5%	2.4%	18.4µM*	-7.3%	-3.9	i
O=C(NNC(=O)c1cccnc1SCc1cccc([N+](=O)[O-])c1)c1ccc(F)cc1	-0.2%	10.0%	16.4µM*	2.0%	-9.5	?
Cc1cccc(C2=NN(c3ccccc3)[C@@H](C(=O)N3CCOC3=O)[C@@H]2c2ccc([N+](=O)[O-])cc2)c1	-14.6%	-8.1%	i	16.6%	11.9	i
N=c1c(C(=O)NCCc2ccccc2)cc2c(=O)n3ccccc3nc2n1CCCN1CCOCC1	386.2%	?	?	5.17µM*	4.9	i
CCOc1ccc(-c2nnn(CC#N)n2)cc1OC	-0.1%	10.3µM*	i	?	4.1	?
Cc1cccnc1NC(=S)Nc1ncccc1C	-1.9%	-0.3%	i	3.3%	-22.0	?
COc1ccc(/C=N/NC(=O)CCC(=O)Nc2ccccc2)cc1OC	3.0%	15.2%	i	17.8%	-1.1	i
Cc1[nH]n(-c2ccccc2)c(=O)c1C(=O)c1ccc(Cl)cc1	5.7%	21.4%	10.3µM*	2.7%	0.2	?
Cc1cccc(Nc2nc(N)nc(CN3CCN(c4ccccc4)CC3)n2)c1	0.0%	0.2%	14.6µM*	-7.0%	1.9	i
CCOc1ccc(-c2cc(C(=O)N3CCN(c4cc(Cl)ccc4C)CC3)c3ccccc3n2)cc1	.	.	?	.	.	i
CC(=O)N1NC(=Nc2ccccc2)SC1(C)C	-1.7%	11.5%	18.4µM*	-2.6%	0.6	i
COc1ccc(CN(C(=O)c2ccco2)c2ccc(C)c(C)c2)cc1	-11.5%	10.3µM*	?	16.4µM*	19.6	16.4µM*
SMILES	ASM inhibitor	MCF10A rereplic	KB-V1 MDR tox	SW480 rereplic	Giardia kill	KB-3-1 cytotox
N#CC1=C(N)Oc2cc(O)ccc2C1c1ccccc1 (configuration not stated)	-1.2%	?	18.4µM*	3.9%	-17.1	?
Cc1ccc(O)c(C(=O)c2cnc3c(c2)CN(C)C(=O)N3)c1	3.6%	?	7.94µM*	?	-11.9	?
Cc1cccc(NC(=O)Cn2cnc3c(oc4nc5c(cc43)COC(C)(C)C5)c2=O)c1	3.4%	?	i	8.3%	-4.9	i
O=C(CSc1nnc(-c2ccc3c(c2)OCO3)n1-c1ccccc1)c1ccc(Cl)cc1	0.7%	11.6%	16.4µM*	-1.0%	33.4	i
CCS(=O)(=O)NCCc1cc2ccc(C)cc2[nH]c1=O	5.5%	-3.4%	20.6µM*	9.1%	-4.6	i
CN(C(=O)CSc1nncn2c1cc1occc12)c1ccccc1	.	.	i	.	.	i
O=C(NCCc1ccccc1)C(=O)NCC(c1cccnc1)N1CCN(c2ccccc2)CC1 (configuration not stated)	.	.	i	.	.	i
O=C(Nc1ccc2c(c1)CCC2)c1ccc(F)cc1	0.9%	2.6%	i	-1.8%	-20.0	i
Cc1nn(-c2ccccc2)nc1CNC(=O)c1ncoc1-c1ccccc1	-1.1%	23.1µM*	i	-2.0%	14.7	i
COc1ccc(/C=C2\CCC(C3CCCC3)C2=O)cc1Cn1nc(C)cc1C (configuration not stated)	0.1%	8.6%	?	-3.1%	12.5	i
CC(C)COC(=O)N(C)C[C@H]1OCc2cnnn2CCCC(=O)N([C@H](C)CO)C[C@H]1C	.	.	?	.	.	i
O=C(CSc1nnc(NC(=O)c2c(F)cccc2Cl)s1)Nc1ccccc1F	-6.8%	-3.1%	i	-6.0%	5.5	i
COc1cc(-c2noc(C)c2C#Cc2nccn2C)cc(OC)c1OC	-4.6%	16.4µM*	4.61µM*!	?	-1.7	9.2µM*!
O=C(COC(=O)c1ccc(NS(=O)(=O)c2cccs2)cc1O)NCc1ccccc1	-8.7%	2.31µM*	13µM*	7.31µM*	-2.8	5.8µM*
Clc1ccc(-c2nc(NCCN3CCOCC3)c3ccccc3n2)cc1	-2.9%	?	4.11µM*	?	4.8	i
CC(=O)N(c1ccccc1)c1ccc([N+](=O)[O-])cc1[N+](=O)[O-]	-1.7%	?	i	-0.2%	-7.3	i
O=C1CC(c2cc(Br)ccc2F)c2cc3c(cc2N1)CCC3 (configuration not stated)	-1.0%	1.46µM*	?	1.16µM*	6.6	1.64µM*
Cc1nc2ccccc2c2oc(C(=O)NCc3ccccn3)cc12	2.7%	14.2%	2.59µM*	-4.2%	-8.9	i

Screens from PubChem.
